From PubChem BioAssay (NCATS) come the findings set out here.

Values joined by “and” are separate entries in the source; they are usually repeats but may differ in a detail not shown here. Equal entries are not always repeated. A number with no mark means an inactive call. Inconclusive results are not listed. Active and inactive are the calls of the source. Unless noted, the call rests on the fitted dose curve; in most records, active means well fitted curve in the direction sought with a large enough effect; inconclusive means small, poorly fitted or top-dose-only effect, or another doubt; inactive means no such curve, though single readings can be large; an effect the other way counts as inactive or inconclusive.

Assay [1] is described as follows: qHTS assay for environmental chemicals that activate the Aryl hydrocarbon Receptor (AhR) signaling pathway (AID 651777). Further: nearly all actives have a fitted effect of over 15% in size. Further: potency means the concentration at half of the fitted maximal effect. On activation: % of control where 0% means no effect. The conditions noted are these: 1A2-DRE human hepatoma cells, luciferase, 24 h; activation: stronger effect = higher value. A digest of the protocol:
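Concentration–response screening used 1,200 1A2-DRE cells per well, 24 hr compound exposure (37 C, 5% CO2), and One-Glo luminescence as the AhR-driven CYP1A2 reporter signal.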
On the technique in general: qHTS replaces the single test concentration by a dilution series.

The target in assay [2] is Tumor necrosis factor (Homo sapiens) (UniProt P01375). Description: qHTS assay to identify small molecules that stimulate Tumor Necrosis Factor-alpha (TNF-alpha) secretion (AID 651757; active means well fitted curve in the direction sought with a large enough effect in the signal ratio; the % refers to the signal ratio; further: 0% is about no effect). The essentials:
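Human monocytic THP-1 cells are plated, treated with compound and held at 37 C for 17 hrs. Labeled anti-TNF-alpha antibody mixture is then added; after 3 hr at room temperature, TR-FRET signal reports secreted TNF-alpha.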

For assay [3], the target named is Nuclear receptor ROR-gamma (Homo sapiens) (UniProt P51449). Description: qHTS assay for small molecule antagonists of the retinoid-related orphan receptor gamma (ROR-gamma) signaling pathway (AID 651802). Further: nearly all actives have a fitted effect of over 60% in size. Further: potency means the concentration at half of the fitted maximal effect. A digest of the protocol:
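Steps: cells dispensed; compound or DMSO transferred by pin tool; doxycycline added to induce the ROR response element-driven luciferase; plates held 16hr at 37C; ONE-Glo added and luminescence measured.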

The nature of assay [4]: qHTS assay to identify small molecules that stimulate interleukin-8 (IL-8) secretion (AID 651758; active means well fitted activation curve with a large enough effect in the signal ratio; the % refers to the signal ratio; further: 0% is about no effect). A digest of the protocol: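 Compounds are added to THP-1 cells (2000 per well) and left 16 hrs at 37 C. A labeled anti-IL-8 antibody pair is then added, and IL-8 secretion is measured by time-resolved FRET after 1-3 hrs at room temperature.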
Assay [5] addresses Peroxisome proliferator-activated receptor alpha (Homo sapiens) (UniProt Q07869). Description: qHTS assay for small molecule agonists of the peroxisome proliferator-activated receptor alpha (PPARalpha) signaling pathway (AID 651778). Further: % of control where 0% means no effect. Conditions: PathHunter PPARalpha complementation, chemiluminescence, 6 h; max response: stronger effect = higher value. A digest of the protocol: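 Enzyme-fragment complementation assay in which ligand-bound PPARalpha translocates and forms an active enzyme that generates chemiluminescence. Cells were plated overnight, exposed to compound for 6 hr at 37 C, and then given detection reagent for 60 min at room temperature.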

Tumor necrosis factor (Homo sapiens), sequence (P01375 whole entry, looked up): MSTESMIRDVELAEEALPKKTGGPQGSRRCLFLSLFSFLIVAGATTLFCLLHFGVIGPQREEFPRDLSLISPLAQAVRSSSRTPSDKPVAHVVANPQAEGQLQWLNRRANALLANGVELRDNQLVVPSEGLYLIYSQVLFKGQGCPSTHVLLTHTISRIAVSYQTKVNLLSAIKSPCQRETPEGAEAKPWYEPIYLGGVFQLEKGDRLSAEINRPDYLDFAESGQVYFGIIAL
Peroxisome proliferator-activated receptor alpha (Homo sapiens), sequence (Q07869 whole entry, looked up, the tested form may be a part): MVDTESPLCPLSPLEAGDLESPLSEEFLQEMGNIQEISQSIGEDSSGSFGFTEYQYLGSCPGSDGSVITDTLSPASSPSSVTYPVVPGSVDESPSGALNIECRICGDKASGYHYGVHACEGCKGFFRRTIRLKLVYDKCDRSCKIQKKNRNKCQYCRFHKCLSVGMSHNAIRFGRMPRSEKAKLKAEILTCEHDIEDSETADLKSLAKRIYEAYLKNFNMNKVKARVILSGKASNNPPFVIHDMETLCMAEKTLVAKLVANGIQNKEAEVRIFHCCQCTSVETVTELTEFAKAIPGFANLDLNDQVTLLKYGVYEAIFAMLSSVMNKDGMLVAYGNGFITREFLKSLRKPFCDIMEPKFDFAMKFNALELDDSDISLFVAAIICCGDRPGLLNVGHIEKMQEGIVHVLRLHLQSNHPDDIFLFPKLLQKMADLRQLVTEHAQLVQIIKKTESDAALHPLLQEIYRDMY
Nuclear receptor ROR-gamma (Homo sapiens), sequence (P51449 whole entry, looked up): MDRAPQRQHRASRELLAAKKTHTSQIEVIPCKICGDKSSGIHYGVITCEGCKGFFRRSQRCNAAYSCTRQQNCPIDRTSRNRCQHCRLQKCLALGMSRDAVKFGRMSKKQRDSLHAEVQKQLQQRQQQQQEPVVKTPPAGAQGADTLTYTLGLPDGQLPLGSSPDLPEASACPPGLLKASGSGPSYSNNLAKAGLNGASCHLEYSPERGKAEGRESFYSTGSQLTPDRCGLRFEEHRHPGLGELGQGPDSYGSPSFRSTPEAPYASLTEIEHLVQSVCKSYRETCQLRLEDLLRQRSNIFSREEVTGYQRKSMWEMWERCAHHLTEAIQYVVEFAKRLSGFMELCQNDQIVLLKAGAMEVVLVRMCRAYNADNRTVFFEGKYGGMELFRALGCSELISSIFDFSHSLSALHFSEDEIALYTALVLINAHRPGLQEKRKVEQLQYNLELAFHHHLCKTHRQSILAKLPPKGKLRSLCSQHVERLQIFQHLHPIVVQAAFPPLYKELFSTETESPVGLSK

Regarding `CC(C)(C)C(O)C(Oc1ccc(Cl)cc1)n1cncn1` (stereo unspecified), in assay [1], the activation was 5.62%.

As for `ClC1=C(Cl)[C@]2(Cl)[C@@H]3[C@@H]4C[C@@H]([C@H]5O[C@@H]45)[C@@H]3[C@@]1(Cl)C2(Cl)Cl`, the activation in assay [1] is -1.01%.

With `CCCCCCCCc1ccc(O)cc1`, the compound was classed as inactive in assay [2]. For the same compound, the activation in assay [1] was 1.65% and 1.55%. The Potency result in assay [3] was “inactive”.

For `Nc1ccccc1N`, the Potency in assay [1] is 39.8 µM (active).

On to `O=S(=O)(c1ccc(Cl)cc1)c1ccc(Cl)cc1`, for which the result in assay [2] and in assay [4] was inactive. For the same compound, the activation in assay [1] is -0.947% and -1.11% and 1.55%. Further, the max response in assay [5] is 2.6% and -3.68% and -3.44%. In addition, the Potency entry in assay [3] was “inactive”.

For the compound `CCOP(=O)(NC(C)C)Oc1ccc(SC)c(C)c1` (stereo unspecified), the compound was classed as inactive in assay [2] and in assay [4]. Moreover, the activation in assay [1] is 4% and 2.89%. In addition, in assay [3], the Potency result is “inactive”.

On to `CO/C=C(/C(=O)OC)c1ccccc1Oc1cc(Oc2ccccc2C#N)ncn1`, for which the activation in assay [1] was 1.61%.

On to `CCCCCCCCCCCCCCCC[N+](C)(C)C`, for which the activation in assay [1] is 0.975% and 0.339%.

As for `CC(C)Oc1cccc(NC(=O)c2ccccc2C(F)(F)F)c1`, in assay [1], the activation was 11.8%.

Turning to `CCCCCC[C@H]1C(=O)O[C@H](C)[C@H](NC(=O)c2cccc(NC=O)c2O)C(=O)O[C@@H](C)[C@@H]1OC(=O)CC(C)C`, the activation in assay [1] was -1.12%.

As to `CCCCCCCCCC(CC)c1ccc(S(=O)(=O)O)cc1` (stereo unspecified), the activation in assay [1] is -1.06%.

Turning to `CN(C)NC(=O)CCC(=O)O`, in assay [2], the compound was called inactive. Further, the activation in assay [1] is 0.139% and -1.5%. Moreover, the Potency entry in assay [3] is “inactive”.

Consider `O=C(O)c1cc(Oc2ccc(C(F)(F)F)cc2Cl)ccc1[N+](=O)[O-]`, for which the activation in assay [1] is 2.44%.

Turning to `Nc1ccc([N+](=O)[O-])cc1`, the compound was called inactive in assay [2] and in assay [4]. Further, in assay [3], the Potency entry is “inactive”.

Turning to `O=S(=O)(O)C(F)(F)C(F)(F)C(F)(F)C(F)(F)F`, the activation in assay [1] is 1.87% and 3.11%.

Regarding `O=[N+]([O-])c1c2ccccc2cc2ccccc12`, in assay [2], the call was inactive. Also, the activation in assay [1] is 10%. Also, in assay [3], the Potency entry was “inactive”.

On to `Cc1cc(O)ccc1Cl`, for which the call in assay [2] was inactive. In addition, the activation in assay [1] was -0.735%.

Regarding `O=[N+]([O-])c1cc([N+](=O)[O-])c2ccccc2c1`, the compound was classed as inactive in assay [2]. Further, the activation in assay [1] was 11.7%. Also, the Potency result in assay [3] is “inactive”.

As for `CN(C)[C@@H]1C(=O)C(C(N)=O)=C(O)[C@@]2(O)C(=O)C3=C(O)c4c(O)cccc4[C@@](C)(O)[C@H]3[C@H](O)[C@@H]12`, in assay [2], the result was inactive. Also, the activation in assay [1] is 0.477% and 1.23% and -3.54%.

In the case of `C=CC(=O)NCNC(=O)C=C`, the call in assay [2] and in assay [4] was inactive. Moreover, the activation in assay [1] was 1.7% and 2.02%.

Take `COc1ccc(C(c2ccc(OC)cc2)C(Cl)(Cl)Cl)cc1`: the result in assay [2] and in assay [4] was inactive. Besides, in assay [1], the activation was 1.39% and 11.4% and 6.25%. For the same compound, the Potency in assay [3] is 26.6 µM (active).

Regarding `COC(C)(C)CCCC(C)C/C=C/C(C)=C/C(=O)OC(C)C` (stereo unspecified), the outcome in assay [2] was inactive. Further, the activation in assay [1] is 4.38% and 10.5%. Moreover, in assay [3], the Potency entry is “inactive”.

Take `O=C(Nc1ccccc1-c1ccc(Cl)cc1)c1cccnc1Cl`: the activation in assay [1] was 0.984%.

Take `CCCCOC(=O)c1ccccc1C(=O)OCc1ccccc1`: the compound was called inactive in assay [2] and in assay [4]. Moreover, the activation in assay [1] is 12.8% and 3.39%. For the same compound, the Potency entry in assay [3] was “inactive”.

With `c1cc2ccc3cccc4ccc(c1)c2c34`, the outcome in assay [2] and in assay [4] was inactive. Besides, in assay [1], the activation is -0.0456% and 4.28%. In addition, in assay [3], the Potency entry was “inactive”.

On to `O=C(O)COc1ccccc1`, for which the outcome in assay [2] and in assay [4] was inactive. Moreover, the activation in assay [1] was 0.99%.

`CCCCC(CC)COC(=O)c1ccccc1C(=O)OCC(CC)CCCC` (stereo unspecified): in assay [2], the result was inactive. Further, the activation in assay [1] is -0.0838% and 0.859%.

As to `CCOCCOC(C)=O`, the call in assay [2] was inactive. In addition, the activation in assay [1] was -0.221%. The max response in assay [5] is 0.307%. Besides, the Potency result in assay [3] is “inactive”.

In the case of `O=[N+]([O-])c1c(Cl)c(Cl)cc(Cl)c1Cl`, the result in assay [2] and in assay [4] was inactive. For the same compound, the activation in assay [1] is 4.33%. Also, in assay [3], the Potency result is “inactive”.

With `O=C(O)C(Cl)Cl`, the compound was classed as inactive in assay [2]. The activation in assay [1] is 3.85% and 0.254%. The Potency entry in assay [3] was “inactive”.

Take `OCCCBr`: the compound was called inactive in assay [2]. Further, in assay [1], the activation was 1.3%. Also, the Potency result in assay [3] is “inactive”.

For `CCO/N=C(\CC)C1=C(O)CC(c2c(C)cc(C)cc2C)CC1=O` (stereo unspecified), the activation in assay [1] was -2.09%.

Regarding `C1CCC(NC2CCCCC2)CC1`, the compound was classed as inactive in assay [2] and in assay [4]. For the same compound, in assay [1], the activation was -1.28% and -0.443% and 0.0289%. Moreover, the Potency result in assay [3] was “inactive”.
